SIRT5 inh: blocks human SIRT5 desuccinylation of peptide. Q9NXA8. 1.1% of 330,000 active. Purified SirT5, succinyl-peptide AMC, trypsin-coupled fluorescence. inhibition, % at 15 µM. AID 652115; in the data active = inhibition above about 15%
ERAP1 inh: blocks human ERAP1 aminopeptidase activity. recombinant ERAP1, Leu-AMC fluorescence, 60 min. AID 652197. Q9NZ08. inhibition, % at 10.7 µM. 0.15% of 340,000 active;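 active = mean replicate inhibition of at least 30%, or all replicates individually reaching that 30% level; inactive = mean below 30% and not every replicate reaching it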
FGF22 binding-1: shifts melting point of recombinant human FGF22. recombinant FGF22 thermal shift, SYPRO orange fluorescence; percent of sucrose octasulfate shift, DMSO zero. activity (Tm shift, normalised), % at 9.99 µM. Q9HCT0. AID 651658. 1.5% of 340,000 active;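 active = mean Tm shift, scaled 0 neutral to 100 positive control, at about 1.3% or above, every replicate too, limit read from the data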
Target sequence (Q9HCT0 whole entry, looked up): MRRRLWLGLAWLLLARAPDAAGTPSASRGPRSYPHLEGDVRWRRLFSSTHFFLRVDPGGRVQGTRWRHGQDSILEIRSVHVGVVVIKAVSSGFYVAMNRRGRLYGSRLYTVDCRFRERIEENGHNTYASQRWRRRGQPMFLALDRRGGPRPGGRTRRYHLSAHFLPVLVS
INS-1E GSIS act: primary screen for activators of insulin secretion dependent on glucose, INS-1E cells, GLuc reporter luminescence | INS-1E GLuc reporter insulin secretion, 2-3 h | activation, % at 16.6 µM | 0.61% of 370,000 active | AID 743287;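 active = lowest replicate activation of at least 40%, so every replicate reaches that level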
CASP6 VEID inh: blocks human caspase-6 cleavage activity; P55212; inhibition, % at 12.5 µM; 0.53% of 350,000 active; purified caspase-6, Z-VEID-R110 cleavage fluorescence;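 active = mean inhibition across replicates at least about 35%, with every replicate also reaching that limit, limit read from the data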
Target sequence (P55212 24-179 limits assumed): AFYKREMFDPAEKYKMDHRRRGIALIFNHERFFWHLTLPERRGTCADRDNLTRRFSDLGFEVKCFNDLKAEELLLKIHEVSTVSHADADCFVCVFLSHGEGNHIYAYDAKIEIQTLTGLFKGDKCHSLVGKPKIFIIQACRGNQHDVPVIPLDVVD
Target sequence (P55212 194-293 limits assumed): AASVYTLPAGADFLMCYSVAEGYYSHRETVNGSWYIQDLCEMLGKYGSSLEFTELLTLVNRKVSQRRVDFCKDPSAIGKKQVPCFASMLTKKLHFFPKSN
FGF22 binding-2: FGF22 (human) binding in thermal shift | shares compounds with FGF22 binding-1 | recombinant FGF22 thermal shift, SYPRO orange fluorescence | thermal shift activity, °C (ΔTm) at 38 µM | 2% of 1,000 active | AID 720646;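 active = fitted rise in melting shift crosses a set limit at or below the top valid dose tested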
TSA no protein: compound-only SYPRO artifact for FGF22 binders; shares compounds with FGF22 binding-1; compound-only SYPRO orange thermal shift counter-screen, no protein; AC50, µM (doses to about 38 µM); 2% of 1,000 active;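 active = rising signal whose fitted curve reaches the 0.54 level within the top valid dose, showing a melting point, actives reach about 13 µM in these data; inactive = the rest, including activity in the opposite direction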; also: value is where the raw curve crosses a fixed level and not half-maximal
Of the large screens only hits and unclear results are named; the others gave an inactive call (follow-up assays come after a bar, where shown); ! = a repeat was not active. Shown are actives, neighbours in structure and some others; about 3.3% of the full set was active somewhere.

O=C(NCCOC(=O)Nc1cccc2ccccc12)OCc1ccccc1	none
CC(=O)Nc1ccc2c(c1)CC(=O)N(C)C[C@H](C)[C@H](CN(C)C(=O)NC(C)C)O2	none (no result: SIRT5 inh, ERAP1 inh, FGF22 binding-1, CASP6 VEID inh)
COc1ccc(S(=O)(=O)Nc2ccc3c(c2)C(=O)N([C@@H](C)CO)C[C@H](C)[C@@H](CN(C)C(=O)Nc2ccccc2)O3)cc1	none
O=C(C[C@@H]1C[C@@H]2c3cc(NS(=O)(=O)c4ccccc4)ccc3O[C@@H]2[C@H](CO)O1)N1CCCCC1	none
C[C@@H]1CCCCO[C@@H](CN(C)S(C)(=O)=O)[C@H](C)CN([C@H](C)CO)C(=O)c2cc(NC(=O)CCC(F)(F)F)ccc2O1	none (no result: SIRT5 inh, ERAP1 inh, FGF22 binding-1, CASP6 VEID inh)
C[C@H]1CCCCO[C@H](CN(C)S(=O)(=O)c2cccs2)[C@@H](C)CN([C@@H](C)CO)C(=O)c2cc(NS(=O)(=O)c3ccc(Cl)cc3)ccc2O1	none
COc1ccc(C(=O)Nc2ccccc2N2CCOCC2)cc1S(=O)(=O)N1CCOCC1	FGF22 binding-1 21 | FGF22 binding-2 inactive | TSA no protein inactive
CCn1c(O)c(C=NCc2ccccc2)sc1=S	FGF22 binding-1 2.9 | FGF22 binding-2 inactive | TSA no protein inactive
Cc1ccc(S(=O)(=O)Nc2ccc3c(c2)CC(=O)N([C@H](C)CO)C[C@H](C)[C@@H](CN(C)S(=O)(=O)c2ccc(F)cc2)O3)cc1	none (no result: SIRT5 inh, ERAP1 inh, CASP6 VEID inh)
Cc1ccc(S(=O)(=O)Nc2ccc3c(c2)CC(=O)N([C@H](C)CO)C[C@H](C)[C@H](CN(C)S(=O)(=O)c2c(C)noc2C)O3)cc1	none
COc1ccc2c3c([nH]c2c1)[C@@H](CO)N(C(=O)Cc1ccccc1)CC31CN(C(=O)Nc2ccccc2F)C1	none
O=c1c2ccccc2[nH]c2ccc(F)cc12	FGF22 binding-1 1.5 | FGF22 binding-2 inactive | TSA no protein inactive
COc1cccc(NC(=O)N[C@@H]2C=C[C@H](CC(=O)N3CCN(C)CC3)O[C@@H]2CO)c1	none (no result: FGF22 binding-1)
COc1ccc(NC(=O)c2[nH]ncc2[N+](=O)[O-])cc1	FGF22 binding-1 1.4 | FGF22 binding-2 inactive | TSA no protein inactive
O=c1c2ccccc2nc(-c2ccc(Br)cc2)n1Cc1ccccc1	none
CN1C(=O)NC(NS(=O)(=O)c2ccc(N)cc2)(C(F)(F)F)C1=O (centres undefined)	FGF22 binding-1 3.8 | FGF22 binding-2 inactive | TSA no protein inactive
CO[C@@H](CN(C)S(=O)(=O)c1cccc(Cl)c1)[C@@H](C)CN([C@@H](C)CO)S(=O)(=O)c1cccc(Cl)c1	FGF22 binding-1 1.5 | FGF22 binding-2 inactive | TSA no protein inactive
CN1CCN(C(=O)C[C@@H]2CC[C@H]3[C@@H](COC[C@H](O)CN3CC3CCCCC3)O2)CC1	FGF22 binding-1 24 (no result: INS-1E GSIS act) | FGF22 binding-2 inactive | TSA no protein inactive
Cc1[nH]c2ccccc2c1N=Nc1cc(C(=O)O)cc(C(=O)O)c1	FGF22 binding-1 1.5 | FGF22 binding-2 inactive | TSA no protein inactive
COc1cccc(NC(=O)CCC(=O)Nc2cccc(OC)c2)c1	none (no result: SIRT5 inh, ERAP1 inh, FGF22 binding-1, CASP6 VEID inh)
CC1(C(=O)NS(=O)(=O)c2cccc(Cl)c2)CCN1C(=O)Cc1ccc(-c2ccccc2)cc1 (centres undefined)	FGF22 binding-1 1.9 (no result: SIRT5 inh) | FGF22 binding-2 inactive | TSA no protein inactive
C[C@H]1CCCCO[C@H](CN(C)Cc2ccncc2)[C@@H](C)CN([C@@H](C)CO)C(=O)c2cc(NC(=O)c3ccncc3)ccc2O1	FGF22 binding-1 1.2 | FGF22 binding-2 inactive | TSA no protein inactive
Cc1ccc2oc(Nc3nc(C)c(C)c(C)n3)nc2c1	none
CNC(=O)C[C@@H]1CC[C@@H]2[C@H](COc3ccc(NC(=O)c4cccc(F)c4)cc3C(=O)N2C)O1	FGF22 binding-1 16! | FGF22 binding-2 inactive | TSA no protein inactive
O=C(Nc1ccsc1C(=O)O)c1cccc(C(F)(F)F)c1	FGF22 binding-1 1.5 | FGF22 binding-2 inactive | TSA no protein inactive
Cc1ccc(N(C(=O)c2csnn2)C(C(=O)NC2CCCC2)c2ccccn2)c(C)c1 (centres undefined)	FGF22 binding-1 1.6 | FGF22 binding-2 inactive | TSA no protein inactive
COCc1cn(CC[C@H]2CC[C@@H](NC(=O)Cc3cccnc3)[C@H](CO)O2)nn1	none (no result: ERAP1 inh, CASP6 VEID inh)
COc1ccccc1-c1ccc2c(c1)[C@H]1[C@H](CCN1S(=O)(=O)c1ccccc1F)[C@H](CO)N2	none
C[C@@H]1CCCCO[C@H](CN(C)C(=O)C2CCCCC2)[C@H](C)CN([C@H](C)CO)C(=O)c2cc(NS(C)(=O)=O)ccc2O1	FGF22 binding-1 1.7 | FGF22 binding-2 inactive | TSA no protein inactive
C[C@@H]1CCCCO[C@@H](CN(C)S(C)(=O)=O)[C@H](C)CN([C@@H](C)CO)C(=O)c2cc(NS(C)(=O)=O)ccc2O1	none (no result: SIRT5 inh, ERAP1 inh, CASP6 VEID inh)
OC(COc1ccccc1)Cn1c2ccccc2c2ccccc21 (centres undefined)	none (no result: SIRT5 inh, ERAP1 inh, FGF22 binding-1, CASP6 VEID inh)
